Compounds with a hit are over-represented: about 2.4% of the library has one in this group of screens.
D2 PAM-1 = human D2 receptor positive allosteric modulation; P14416; DiscoveRx D2 beta-arrestin cells, luminescence, 90 min; 100% = 57 uM dopamine signal; potentiation, % (concentration not given with the values); hit rate 0.23% among 360,000; AID 624464; in the data active means potentiation above about 50%
Target sequence (P14416 whole entry, looked up): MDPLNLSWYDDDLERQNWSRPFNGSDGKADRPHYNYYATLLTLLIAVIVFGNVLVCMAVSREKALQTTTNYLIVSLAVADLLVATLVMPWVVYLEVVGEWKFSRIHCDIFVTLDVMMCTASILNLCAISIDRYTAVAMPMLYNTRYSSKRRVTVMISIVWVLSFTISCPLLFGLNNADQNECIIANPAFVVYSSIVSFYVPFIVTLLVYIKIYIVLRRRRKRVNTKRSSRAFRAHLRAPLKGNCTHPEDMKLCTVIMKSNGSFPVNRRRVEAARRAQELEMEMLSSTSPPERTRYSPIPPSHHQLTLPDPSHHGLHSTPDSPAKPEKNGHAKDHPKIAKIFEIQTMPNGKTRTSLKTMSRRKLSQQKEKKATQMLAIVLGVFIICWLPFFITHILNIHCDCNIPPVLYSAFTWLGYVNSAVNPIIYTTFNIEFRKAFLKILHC
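D2 cells co-treated with compound plus 50 nM dopamine (EC20) for 90 min at 37 deg C to detect potentiation. Beta-arrestin recruitment was read as enzyme-fragment luminescence after 1 h at ambient temperature. Full response was set by 57 uM dopamine.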
D2 antag = D2 dopamine receptor (human) antagonism; HEK293 TREx D2 cells, calcium flux, dopamine EC80; AID 485344; hit rate 2% among 340,000; inhibition, % at 10 µM; P14416; in the data active means inhibition above about 30%; inactive means below that, where a call was filed
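Calcium flux kinetic readout in an inducible HEK293 TREx D2 line plated overnight at 30 C. After 180 s compound exposure, an EC80 dopamine challenge follows with another 180 s kinetic read to detect antagonism.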
D2 ag-1 = activates the human D2 dopamine receptor | P14416 | DiscoveRx PathHunter D2 beta-arrestin, luminescence, 90 min; 100% = 57 uM dopamine signal | activation, % (no concentration beside the values) | hit rate 0.084% among 360,000 | AID 624465; in the data active means activation above about 40%
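DiscoveRx PathHunter D2 beta-arrestin cells (2,100/well) attached overnight, then compound-stimulated 90 min at 37 C in HBSS/10 mM HEPES/0.1% Tween-20 buffer; beta-galactosidase complementation read by luminescence after 1 h at ambient temperature. Dopamine 57 uM final (EC100) as control.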
D2 PAM-2 = positively modulates the human D2 dopamine receptor allosterically; potentiation, % at 10 µM; hit rate 0.34% among 340,000; HEK293 T-REx D2, calcium flux, EC20 dopamine potentiation;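 active means potentiation over 3 SD above the plate norm, cut at about 30% in these data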
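Calcium flux readout, no-wash dye, 1 read/s. Inducible HEK293 Trex D2 line, overnight 30 C. Compound alone 180 s (agonist flags), then EC20 dopamine, another 180 s to score potentiation.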
D2 ag-2 = agonists of human D2 dopamine receptor; P14416; HEK293 T-REx D2 cells, calcium flux agonist mode; activation, % at 2 µM; hit rate 0.53% among 340,000;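 active means activation over 3 SD above normal in the single-dose calcium agonist read, cut at about 30% in these data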
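Calcium-flux readout, 1 cycle/sec over 180 s following compound pin transfer, in inducible HEK293 Trex D2 cells (force-coupled); dopamine controls included. Positive calcium responses during this window marked compounds as potential agonists.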
Hits are given with their value; . = inactive; ? = inconclusive; / = no result given.

SMILES	D2 PAM-1	D2 antag	D2 ag-1	D2 PAM-2	D2 ag-2
O=[N+]([O-])c1cc(-c2nc3nc4ccccc4nc3n2CCc2ccccc2)cc([N+](=O)[O-])c1	.	67.5	.	.	.
Cc1cccc(NC(=S)NC2CCN(Cc3ccccc3)CC2)c1C	.	93.9	.	.	.
COc1cc(C2C(=O)N(C3CCCCC3)CC(=O)N2C2CCCCC2)ccc1OC(C)C (stereo not drawn)	/	/	/	.	.
COc1ccc(Cl)cc1NC(=O)CCn1nc(C)cc1C	/	/	/	.	.
CCCc1nnc(NC(=O)c2cc(=O)c3cc(Cl)ccc3o2)s1	/	/	/	.	/
O=C(COC(=O)CSc1nnc(-c2ccc(Cl)cc2)o1)Nc1cc(Cl)ccc1Cl	.	.	.	.	.
COc1ccc(N2CCN(C(=O)C(CC(C)C)NS(=O)(=O)c3ccc4nc(C)sc4c3)CC2)cc1 (stereo not drawn)	/	/	/	.	.
CN1CCN(c2nc(C#N)cc(-c3ccccc3)n2)CC1	.	.	.	.	.
COc1ccccc1C(CNC(=O)c1ccco1)N1CCCC1 (stereo not drawn)	.	37	.	.	.
CC(=O)Nc1cc[n+](C(C)C(=O)c2ccccc2)cc1 (stereo not drawn)	.	.	.	.	.
Cc1ccc(S(=O)(=O)Nc2ccccc2CNc2cccc(C)n2)cc1	.	.	.	.	.
OC(c1ccccc1)c1nc2ccccc2n1Cc1c(F)cccc1Cl (stereo not drawn)	/	/	/	.	.
NC(=O)CCCCC(=O)OCCCc1cccs1	.	.	.	31.3	.
CN(CCCNC(=O)c1ccc(/C=N/O)nc1)CCCN(C)Cc1ccccc1	.	.	.	.	.
CC(C)CN=C(NS(=O)(=O)c1ccccc1)C(Cl)(Cl)Cl	77	.	.	.	.
Cc1ccc(-n2c(CNc3ccc(F)cc3)nnc2SCC(=O)N2CCCC2)cc1	.	30	.	.	.
COC(=O)[C@@H](Cc1ccccc1)NC(=O)/C=C/[C@H]1O[C@@H](n2cnc3c(NC(=O)c4ccccc4)ncnc32)[C@H](O)[C@@H]1O	.	/	.	/	/
CCC(Oc1ccccc1)C(=O)Nc1ccccc1C(=O)N1CCCCC1 (stereo not drawn)	69	.	.	.	.
OCCNCC1(O)C2CC3CC(C2)CC1C3 (stereo not drawn)	.	.	.	.	.
CCn1c(COc2ccccc2)nnc1SCC(=O)c1cccc([N+](=O)[O-])c1	.	.	.	35	.
COC(=O)CCCCC(=O)OC	.	36	.	.	.
Cc1nn(CC(=O)N2CCC(C)CC2)c(=O)c2cc3sccc3n12	/	/	/	.	/
CC(C)Nc1nc(Cl)nc(NN(C)c2nc(N(C)C)nc(N(C)C)n2)n1	.	34.3	.	.	.
Cc1cc(NC(=O)CCc2ccc(-c3ccccc3)o2)no1	.	33	.	.	.
C#CCN(C)Cc1ccccc1	.	32	.	.	.
SMILES	D2 PAM-1	D2 antag	D2 ag-1	D2 PAM-2	D2 ag-2
OCCN1CCN(CC/C=C2/c3ccccc3Sc3ccc(Cl)cc32)CC1	.	73	.	.	.
O=[N+]([O-])c1cccc(NC(=S)NCCc2ccccc2)c1	.	80	.	.	.
C/C(=N\NC(=O)c1nnn(-c2nonc2N)c1-c1cccs1)c1ccc(C)cc1	.	.	.	.	.
C=CCNc1nc2cc(-c3ccccc3C)sc2c(=O)n1C	.	/	.	/	/
CCOc1ccc(CNC(=O)c2cc3ccccn3n2)cc1	/	/	/	.	.
CN(C)C=NC(=O)c1cc(C(=O)c2ccc(F)cc2)c[nH]1	.	.	.	.	.
C(=C\c1ccccc1)/C=N/N1CCN(Cc2ccccc2)CC1	.	40	.	.	.
COc1ccc(N(C(=O)/C=C\C(=O)Nc2ccc(Cl)cc2)C(C(=O)NCc2ccco2)c2ccc(C)cc2)cc1 (stereo not drawn)	/	/	/	.	.
CN(c1ccccc1C(=O)Nc1ccc2c(c1)OCO2)S(C)(=O)=O	.	.	.	38	.
Cc1cccc(CN2CCN(c3ccccn3)CC2)c1	92	/	46	/	/
CCn1c(=O)c([N+](=O)[O-])c(NCC(O)c2ccccc2)c2ccccc21 (stereo not drawn)	.	.	.	.	.
COc1ccc(CC(=O)NC2CC(=O)N(c3ccc4c(c3)OCCO4)C2)cc1 (stereo not drawn)	/	/	/	.	.
COc1cc(/C=C2\SC(=Nc3ccc(O)cc3)NC2=O)cc(OC)c1O	.	.	.	.	47
COc1ccc(Cc2nnc(NC(=O)c3cccs3)s2)cc1OC	.	.	.	40	.
Cc1ccc(NC(=S)NC2CC3CCC(C2)N3Cc2ccco2)c(C)c1 (stereo not drawn)	.	.	.	.	.
CC(=NO)c1ccc2c(c1)C(=NO)c1ccccc1-2	83	/	.	/	/
COc1ccccc1C(=O)N(CCN(C)C)c1nc2cc(C)cc(C)c2s1	.	38.1	.	.	.
CC1CC(C)CN(C(=O)COC(=O)c2ccc([N+](=O)[O-])o2)C1 (stereo not drawn)	.	31.3	.	.	.
COc1cccc2sc(N3CCN(C(=O)CS(=O)(=O)c4ccc(Cl)cc4)CC3)nc12	/	/	/	.	.
O=C1c2cccc([N+](=O)[O-])c2C(=O)N1CCO	.	.	.	40	.
COc1cccc(C(C)(O)c2nc(-c3cnn(C)c3)cs2)c1 (stereo not drawn)	.	/	.	/	/
Oc1cc(-c2ccccc2)c2ccccc2c1	.	.	45	.	.
COc1ccc(CCNC(=O)[C@@H](NC(N)=O)C(C)C)cc1	.	50.1	.	.	.
CCCCCc1cc(=O)oc2c(C(CCN3CCN(c4ccccc4)CC3)c3ccc(N(C)C)cc3)c(OC)cc(OC)c12 (stereo not drawn)	.	.	.	.	.
CC(=O)N1C[C@H]2CON(C)[C@H]2C[C@H]1c1ccc(-c2ccc(C#N)cc2)cc1	.	/	.	/	/
SMILES	D2 PAM-1	D2 antag	D2 ag-1	D2 PAM-2	D2 ag-2
CC(Sc1nnc(-c2cccnc2)n1N)C(=O)N1CCOCC1 (stereo not drawn)	.	.	.	.	.
COc1ccc(-c2onc3ccc(Cl)cc23)cc1	104	.	.	.	.
Cc1c(C)n(Cc2ccc(F)cc2)c2ccc(C(=O)N3CCN(c4ccc(F)cc4)CC3)cc12	/	/	/	.	/
COc1ccc(-n2nc([N+](=O)[O-])c(=NCc3cccnc3)n2O)cc1	?	.	?	.	.
CC(C)COC(=O)n1c(SCC(=O)N(C)C)nc2ccccc21	.	31	.	.	.
Cc1cc[n+](CC(=O)N2CCCc3ccccc32)cc1	.	39	.	.	.
Nc1nc(NC(=O)/C=C\C(=O)O)nn1-c1ccccc1	.	36	.	.	.

Bioassay records deposited in PubChem BioAssay by National Center for Advancing Translational Sciences (NCATS).
